Sampled rows, rich in hits. Any-hit rate of the full collection: about 18%.
VP16 counter: Gal4-VP16 reporter inhibition counter-screen; Drosophila S2 Gal4-VP16 UAS-luciferase, luminescence, 20 h; Potency, µM (highest dose often 53.6 µM), for the others: top-dose activity, negative = inhibition, most hits filed as inhibitors; 3.5% of 310,000 active; AID 2546;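 note: Gal4-VP16 expression switched on by copper sulfate through the metallothionein promoter; potency is the fitted concentration of half-maximal effect; nearly all actives have a fitted effect of over 50% in size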
RORg inh: inhibitors of mouse ROR gamma transcriptional activity; P51450; Drosophila S2 Gal4-RORgamma UAS-luciferase reporter, 20 h; Potency, µM (series often up to 53.6 µM), without a hit: top-dose activity change, negative = inhibition, actives largely listed as inhibitors; 5.4% of 310,000 active; AID 2551; note: potency is the fitted concentration of half-maximal effect; nearly all actives have a fitted effect of over 60% in size
Target sequence (P51450 whole entry, looked up, the tested form may be a part): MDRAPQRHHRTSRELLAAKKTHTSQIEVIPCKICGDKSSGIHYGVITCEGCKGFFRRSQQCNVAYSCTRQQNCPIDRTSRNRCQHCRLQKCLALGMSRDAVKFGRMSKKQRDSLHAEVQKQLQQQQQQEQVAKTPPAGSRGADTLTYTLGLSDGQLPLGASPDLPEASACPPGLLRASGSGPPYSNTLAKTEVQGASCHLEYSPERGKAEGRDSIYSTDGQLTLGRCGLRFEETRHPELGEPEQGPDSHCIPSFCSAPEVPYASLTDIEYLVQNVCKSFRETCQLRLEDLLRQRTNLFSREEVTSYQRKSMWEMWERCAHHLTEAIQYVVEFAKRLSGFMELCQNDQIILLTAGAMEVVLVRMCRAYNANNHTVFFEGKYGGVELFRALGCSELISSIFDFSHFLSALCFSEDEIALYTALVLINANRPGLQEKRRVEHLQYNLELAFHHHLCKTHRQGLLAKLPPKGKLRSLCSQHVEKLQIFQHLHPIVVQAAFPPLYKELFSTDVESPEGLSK
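ROR gamma transcriptional activity was tracked as Gal4-UAS luciferase output in stably transfected Drosophila Schneider cells, with compound added 1 hr before 700 uM copper sulfate induction and a 20 hr ambient-temperature incubation.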
TDP1 cell CPT: growth inhibition of DT40 Tdp1-/-;hTDP1 cells with camptothecin (screen for TDP1 inhibitors). chicken DT40 Tdp1-/-;hTDP1 cells + 20 nM CPT, ATP luminescence, 48 h. Potency, µM (titrated, usually from 46.2 µM), without a hit: at the highest dose activity change, negative = growth inhibition, actives largely listed as inhibitors. 12% of 420,000 active; note: potency is the fitted concentration of half-maximal effect; nearly all actives have a fitted effect of over 55% in size
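Cell growth measured by CellTiter-Glo luminescence after a minimum 48 h, 37 C compound exposure with 20 nM CPT in Tdp1-knockout DT40 cells stably expressing hTDP1, seeded 400/well; qHTS titration format.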
DT40 TDP1 no CPT: qHTS for Inhibitors of human tyrosyl-DNA phosphodiesterase 1 (TDP1): qHTS in cells in absence of CPT. 15% of 420,000 active. AID 686978, 2013. DT40 Tdp1-/- hTDP1 cells, no CPT, ATP luminescence, 48 h. Potency, µM (highest dose often 46.2 µM), without a hit: top-dose activity change, negative = growth inhibition, usual class: inhibitors; note: potency is the fitted concentration of half-maximal effect; nearly all actives have a fitted effect of over 55% in size
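Luminescent ATP content (CellTiter-Glo) served as the growth readout. Knockout chicken DT40 cells expressing human TDP1 were exposed to compounds without camptothecin for a minimum 48 hr at 37 °C.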
IL1B secr inh: blocks inflammasome-driven IL-1 beta release. THP-1 LPS/ATP IL-1B secretion, AlphaLISA, 16 h; active compounds read low. activity change, % at 57.5 µM. 4.7% of 360,000 active. AID 743279; in the data active = activity change below about -50%; inconclusive = mostly about -30% to -49%
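THP-1 cells pretreated 1 hr with compounds (up to 57.5 uM final), then stimulated with LPS (250 ng/mL final) plus ATP (1.25 mM final); secreted IL-1B measured by AlphaLISA after 16 hr, decreased signal indicating inhibition.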
LDHA block: inhibitors of human lactate dehydrogenase A; activity change, % (values are at about 110 or 230 µM); 0.15% of 480,000 active; purified LDHA, NADH/diaphorase-resazurin fluorescence; active compounds read low; P00338; AID 1347041; in the data active = activity change below about -30%; inconclusive = mostly about -25% to -30%;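 note: plate controls were DMSO wells for no effect and wells without enzyme for full effect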
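Human LDH5 (2 nM) was incubated with 0.06 mM NADH and 0.2 mM pyruvate for 5 min at room temperature in Tris pH 7.4. Remaining NADH was coupled through diaphorase/resazurin, and resorufin fluorescence was read at 0 and 20 min.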
* hit, by the source's call; ! = a repeat was not active. Unless noted, calls come from the whole dose curve; as a rule, active = well fitted curve in the direction sought with a large enough effect; inconclusive = small, poorly fitted or top-dose-only effect, or another doubt; inactive = no such curve, though single readings can be large; an effect the other way counts as inactive or inconclusive. Unless noted, % is set by controls: 0 for no effect and ±100 for the full control effect.

Results for CSc1ncc(C(=O)N2CCN(c3cccc(C(F)(F)F)c3)CC2)c(C)n1 ?
TDP1 cell CPT: inconclusive; DT40 TDP1 no CPT: 18µM*; LDHA block: 6

What do the screens show for `Cc1nn(-c2ccccc2)c(C)c1CN(C)S(=O)(=O)c1ccc(Cl)cc1F`?
LDHA block: 1

How did CC(C)N(Cc1nccn1C)C(=O)c1ccc2oc(Cc3ccccc3)nc2c1 do in these assays?
VP16 counter: -11%; RORg inh: -11%; TDP1 cell CPT: 21µM*; DT40 TDP1 no CPT: inconclusive; IL1B secr inh: 25; LDHA block: 0

Results for Cc1ccccc1NC(=O)C1CCCN(c2cnc3ccccc3n2)C1 (stereo not given) ?
LDHA block: 4

What do the screens show for `CCCCn1nnnc1C(c1ccccc1)N1CCN(c2ccccc2)CC1` (stereo not given)?
TDP1 cell CPT: inconclusive; DT40 TDP1 no CPT: inconclusive; IL1B secr inh: -12; LDHA block: -2

What do the screens show for `O=C1CCC(C(=O)N2CCSCC2)CN1CCc1ccccc1` (stereo not given)?
VP16 counter: 6%; RORg inh: 1%; TDP1 cell CPT: -13%; DT40 TDP1 no CPT: 33%; IL1B secr inh: 4; LDHA block: 1

What do the screens show for `Cc1cc(C([O-])=C(C(=S)Nc2ccccc2)[n+]2ccccc2)c(C)n1-c1ccccc1`?
TDP1 cell CPT: inconclusive; DT40 TDP1 no CPT: inconclusive; IL1B secr inh: 18; LDHA block: 18

How did COc1ccc(N(C)C(=O)c2cn(CC(C)C)c(=O)c3cc(OC)c(OC)cc23)c(OC)c1 do in these assays?
VP16 counter: -1%; RORg inh: 20%; TDP1 cell CPT: inconclusive; DT40 TDP1 no CPT: -26%; IL1B secr inh: -28; LDHA block: -1

What do the screens show for `COC(=O)c1sc(NC(=S)NC(=O)c2cc(OC)c(OC)c(OC)c2)nc1C`?
VP16 counter: -21%; RORg inh: 10µM*; TDP1 cell CPT: -7%; DT40 TDP1 no CPT: -28%; IL1B secr inh: -2; LDHA block: -9

How did S=c1[nH]nc(C2CCCCC2)n1/N=C/c1ccncc1 do in these assays?
VP16 counter: -14%; RORg inh: inconclusive; TDP1 cell CPT: inconclusive; DT40 TDP1 no CPT: inconclusive; IL1B secr inh: -15; LDHA block: -4

What do the screens show for `COc1ccc(CNC(=O)Nc2cccc(C(F)(F)F)c2)cc1OC`?
VP16 counter: -13%; RORg inh: 11%; TDP1 cell CPT: inconclusive; DT40 TDP1 no CPT: 9.2µM*; IL1B secr inh: 3; LDHA block: 0

What do the screens show for `Cc1csc(NC(=O)NC2CC(=O)N(c3cccc(F)c3)C2)n1` (stereo not given)?
LDHA block: 6

What do the screens show for `COc1ccc(-c2cc(C(F)(F)F)nc(S(=O)(=O)CCC(=O)Nc3ccccc3F)n2)cc1`?
LDHA block: -20

Results for CCOCCCNC(=O)/C=C/c1ccc(OC)cc1 ?
LDHA block: 19

What do the screens show for `CC(C)CCN(C)C1CCN(S(=O)(=O)c2cccc(C(F)(F)F)c2)CC1`?
VP16 counter: -12%; RORg inh: -2%; TDP1 cell CPT: -10%; DT40 TDP1 no CPT: -21%; IL1B secr inh: -53*; LDHA block: -7

How did O=c1ccc(S(=O)(=O)N2CCCC2)cn1Cc1ccc(Cl)cc1Cl do in these assays?
TDP1 cell CPT: 21µM*; DT40 TDP1 no CPT: 12µM*; IL1B secr inh: -4; LDHA block: -14

What do the screens show for `Cc1cc(N(CCO)CCO)nc(-n2nc(C)cc2C)n1`?
VP16 counter: 10%; RORg inh: -30%; TDP1 cell CPT: 1%; DT40 TDP1 no CPT: -12%; IL1B secr inh: -1; LDHA block: -10

How did CN(CC(=O)NC(=O)NCc1ccccc1)Cc1ccsc1 do in these assays?
LDHA block: 4

What do the screens show for `COc1ccc2cc(C#CC3=CC(=O)C[C@H](c4ccc(F)cc4)C3)ccc2c1`?
TDP1 cell CPT: inconclusive; DT40 TDP1 no CPT: inconclusive; IL1B secr inh: -76*; LDHA block: -1

Results for Cc1cc(C)c(O)c(-c2n[nH]c3c2C(c2ccccc2F)N(CCO)C3=O)c1 (stereo not given) ?
LDHA block: -1

What do the screens show for `CC(NC(=O)c1nccnc1N)c1cccc(Cl)c1` (stereo not given)?
LDHA block: 9

Results for CC(C)c1cc(=O)oc2cc(OCC(=O)N3CCCCC3)ccc12 ?
LDHA block: -1

How did CCCCn1c(=O)n(CC(=O)NCC(F)(F)F)c(=O)c2c1ncn2Cc1ccco1 do in these assays?
LDHA block: 0

Results for COc1ccc(-c2nnc(SCC(=O)Nc3ccccc3)[nH]c2=O)cc1 ?
LDHA block: -5

Results for CCc1cccc(NC(=O)Cn2c3[n+](c4ccc(C(F)(F)F)cc42)CCCCC3)c1 ?
VP16 counter: -1%; RORg inh: 2%; TDP1 cell CPT: inconclusive; DT40 TDP1 no CPT: 16µM*; IL1B secr inh: -68*; LDHA block: -21

Results for CC1CN(S(=O)(=O)c2cccc(-c3cn4ccccc4n3)c2)CC(C)O1 (stereo not given) ?
VP16 counter: 0.35µM*; RORg inh: inconclusive; TDP1 cell CPT: inconclusive; DT40 TDP1 no CPT: inconclusive; IL1B secr inh: inconclusive; LDHA block: -1

How did COc1cc(/C=C/C(=O)c2ccc([N+](=O)[O-])o2)ccc1O do in these assays?
TDP1 cell CPT: 0.92µM*; DT40 TDP1 no CPT: 0.52µM*; IL1B secr inh: -60*; LDHA block: 19

What do the screens show for `O=C(Nc1c(NC2CCCC2)c2ccccc2oc1=O)c1ccc(Cl)cc1`?
LDHA block: -10

What do the screens show for `O=C(c1ccc(-c2ccccc2)cc1)N(Cc1ccco1)C1CC1`?
LDHA block: 2

Results for CCCCN(CCCC)CC(O)c1cc(Cl)cc2c1-c1ccc(Cl)cc1C2=Cc1ccc(Cl)cc1 (stereo not given) ?
TDP1 cell CPT: 8.9µM*; DT40 TDP1 no CPT: inconclusive; LDHA block: 2

What do the screens show for `COc1cc2c(cc1OC)C(=O)N1[C@H]3c4cc(C)ccc4OC[C@@H]3[C@H](c3ccccc3)[C@]1(C)C(=O)N2`?
TDP1 cell CPT: 18µM*; DT40 TDP1 no CPT: 21µM*; IL1B secr inh: -51*; LDHA block: 0

Results for COc1cc(C(=O)Nc2ccc3oc(-c4ccc5ccccc5c4)nc3c2)cc(OC)c1OC ?
LDHA block: 2

What do the screens show for `Cn1c(-c2ccc(F)cc2)cnc1NCc1ccccc1F`?
VP16 counter: -26%; RORg inh: -30%; TDP1 cell CPT: -28%; DT40 TDP1 no CPT: 23µM*; IL1B secr inh: -7; LDHA block: -7

What do the screens show for `CCCCN1CC(c2nc3ccccc3n2CCCCOc2cccc(C)c2C)CC1=O` (stereo not given)?
TDP1 cell CPT: inconclusive; DT40 TDP1 no CPT: 21µM*; LDHA block: -1

Results for COc1ccc(/C=N/Nc2cc(N3CCOCC3)ncn2)c(OC)c1 ?
VP16 counter: -2%; RORg inh: -2%; TDP1 cell CPT: 4%; DT40 TDP1 no CPT: -21%; IL1B secr inh: -29; LDHA block: -8
